# Results filed as inconclusive are left out. Activity calls are given as the source filed them.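 How the source made its calls, unless noted: active means normalized viability below 100% at a tested concentration; inactive means the rest.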
# Tests used:
# [1] = viability loss in pontine glioma line – cell-based, SU-DIPG-XVII, MIPE5.0, CellTiter-Glo, qHTS, dose response (AID 1347060; cut-off not given, nearly all actives have AC50 up to about 26 µM;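 on AC50: cells exposed to compound for 48 hours before viability readout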); conditions: CellTiter-Glo ATP luminescence
# [2] = viability loss in pontine glioma line – cell-based, SU-DIPG-XIII, MIPE5.0, CellTiter-Glo, qHTS, dose response (AID 1347064; cut-off not given, nearly all actives have AC50 up to about 23 µM;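 on AC50: cells exposed to compound for 48 hours before the viability read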); conditions: CellTiter-Glo ATP luminescence
# [3] = viability loss in pontine glioma line – cell-based, SU-DIPG-XXV, MIPE5.0, CellTiter-Glo, qHTS, dose response (AID 1347065; cut-off not given, nearly all actives have AC50 up to about 26 µM;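 further: cells exposed to compound for 48 hours before ATP readout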); conditions: CellTiter-Glo ATP luminescence
# [4] = growth inhibition of DIPG cells – cell-based, MIPE5.0 library, qHTS (AID 1347068; cut-off not given, nearly all actives have IC50 up to about 30 µM); conditions: SU-DIPG-XXV viability
# [5] = JHH-DIPG-1 glioma cell viability, MIPE5.0 library, CellTiter-Glo luminescence, qHTS (AID 1347067; cut-off not given, nearly all actives have AC50 up to about 26 µM;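 further: cells exposed to compound for 48 hours before readout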); conditions: JHH-DIPG-1 glioma viability, CellTiter-Glo ATP luminescence
# [6] = viability loss with induced miR-34 in A549 – imaging, A549 dox-inducible miR-34, nuclei and caspase counts, primary screen (AID 1347080;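 active means compounds whose cell count with miR-34 switched on is under 0.7 times the count with it off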); conditions: A549 miR-34 inducible, Hoechst nuclei count, 48 h
# [7] = MELAS cybrid and Rieske KO viability enhancers – cell-based, MELAS cybrids, Rieske KO mouse fibroblasts, CellTiter-Glo, primary screen (AID 1508586;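 active means mean z-score across replicates of 1.96 or higher in either the MELAS or the Rieske mutant cell line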;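 further: z relative to plate mean and SD of compound and empty wells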); conditions: low glucose
# [8] = drug combination growth inhibition, ovarian cancer – cell-based, oncology-focused library, rucaparib conditional, profiling panel (AID 1508598); conditions: patient-derived ovarian cancer cells, CellTiter-Glo viability, 144 h, stronger effect = lower value
# [9] = stronger effect = lower value, cell number ratio, induced over uninduced
# [10] = measured here: relative caspase fold change +Dox/-Dox
# [11] = measured here: total cells with miR-34 induction, stronger effect = lower value
# [12] = measured here: total cells without miR-34 induction
# [13] = MELAS cybrid survival, CellTiter-Glo 48 h, stronger effect = higher value
# [14] = Rieske KO mouse fibroblast survival, CellTiter-Glo 72 h
# [15] = at 0.000305 µM, OCI-C5x cells, with rucaparib 10 µM, 100% = cells with rucaparib alone
# [16] = at 0.000305 µM, OCI-C5x cells, without rucaparib
# [17] = at 0.000305 µM, OCI-P5x cells, with rucaparib 20 µM, 100% = cells with rucaparib alone
# [18] = at 0.000305 µM, OCI-P5x cells, without rucaparib
# [19] = at 0.00122 µM, OCI-C5x cells, with rucaparib 10 µM, 100% = cells with rucaparib alone
# [20] = at 0.00122 µM, OCI-C5x cells, without rucaparib
# [21] = at 0.00122 µM, OCI-P5x cells, with rucaparib 20 µM, 100% = cells with rucaparib alone
# [22] = at 0.00122 µM, OCI-P5x cells, without rucaparib
# [23] = at 0.00488 µM, OCI-C5x cells, with rucaparib 10 µM, 100% = cells with rucaparib alone
# [24] = at 0.00488 µM, OCI-C5x cells, without rucaparib
# [25] = at 0.00488 µM, OCI-P5x cells, with rucaparib 20 µM, 100% = cells with rucaparib alone
# [26] = at 0.00488 µM, OCI-P5x cells, without rucaparib
# [27] = at 0.0195 µM, OCI-C5x cells, with rucaparib 10 µM, 100% = cells with rucaparib alone
# [28] = at 0.0195 µM, OCI-C5x cells, without rucaparib
# [29] = at 0.0195 µM, OCI-P5x cells, with rucaparib 20 µM, 100% = cells with rucaparib alone
# [30] = at 0.0195 µM, OCI-P5x cells, without rucaparib
# [31] = at 0.0781 µM, OCI-C5x cells, with rucaparib 10 µM, 100% = cells with rucaparib alone
# [32] = at 0.0781 µM, OCI-C5x cells, without rucaparib
# [33] = at 0.0781 µM, OCI-P5x cells, with rucaparib 20 µM, 100% = cells with rucaparib alone
# [34] = at 0.0781 µM, OCI-P5x cells, without rucaparib
# [35] = at 0.313 µM, OCI-C5x cells, with rucaparib 10 µM, 100% = cells with rucaparib alone
# [36] = at 0.313 µM, OCI-C5x cells, without rucaparib
# [37] = at 0.313 µM, OCI-P5x cells, with rucaparib 20 µM, 100% = cells with rucaparib alone
# [38] = at 0.313 µM, OCI-P5x cells, without rucaparib
# [39] = at 1.25 µM, OCI-C5x cells, with rucaparib 10 µM, 100% = cells with rucaparib alone
# [40] = at 1.25 µM, OCI-C5x cells, without rucaparib
# [41] = at 1.25 µM, OCI-P5x cells, with rucaparib 20 µM, 100% = cells with rucaparib alone
# [42] = at 1.25 µM, OCI-P5x cells, without rucaparib
# [43] = at 5 µM, OCI-C5x cells, with rucaparib 10 µM, 100% = cells with rucaparib alone
# [44] = at 5 µM, OCI-C5x cells, without rucaparib
# [45] = at 5 µM, OCI-P5x cells, with rucaparib 20 µM, 100% = cells with rucaparib alone
# [46] = at 5 µM, OCI-P5x cells, without rucaparib
structure (smiles),measurement,setting,value
CC(C)Oc1ccc(-c2nn([C@@H](C)c3oc4ccc(F)cc4c(=O)c3-c3cccc(F)c3)c3ncnc(N)c23)cc1F,outcome,[1],inactive
same,outcome,[2],inactive
same,outcome,[3],inactive
same,outcome,[4],inactive
Cc1nc2c(-c3cnc(N)nc3)nc(N3CCOCC3)nc2n1C(C)C,AC50,[1],0.742 µM (active)
same,AC50,[2],1.05 µM (active)
same,AC50,[3],0.332 µM (active)
same,AC50,[5],0.742 µM (active)
same,fold change,[6]; [9],0.815 (inactive)
same,fold change,[6]; [10],0.682
same,cell count,[6]; [11],1980
same,cell count,[6]; [12],2430
same,z-score,[7]; [13],5.52 (active)
same,z-score,[7]; [14],-0.403
same,viability,[8]; [15],117% (inactive)
same,viability,[8]; [16],112% (inactive)
same,viability,[8]; [17],108% (inactive)
same,viability,[8]; [18],109% (inactive)
same,viability,[8]; [19],120% (inactive)
same,viability,[8]; [20],120% (inactive)
same,viability,[8]; [21],95.6% (active)
same,viability,[8]; [22],109% (inactive)
same,viability,[8]; [23],120% (inactive)
same,viability,[8]; [24],116% (inactive)
same,viability,[8]; [25],92.3% (active)
same,viability,[8]; [26],113% (inactive)
same,viability,[8]; [27],111% (inactive)
same,viability,[8]; [28],114% (inactive)
same,viability,[8]; [29],90.3% (active)
same,viability,[8]; [30],108% (inactive)
same,viability,[8]; [31],98.8% (active)
same,viability,[8]; [32],116% (inactive)
same,viability,[8]; [33],77.8% (active)
same,viability,[8]; [34],97.3% (active)
same,viability,[8]; [35],102% (inactive)
same,viability,[8]; [36],103% (inactive)
same,viability,[8]; [37],68.3% (active)
same,viability,[8]; [38],76.9% (active)
same,viability,[8]; [39],69.8% (active)
same,viability,[8]; [40],54.3% (active)
same,viability,[8]; [41],37.6% (active)
same,viability,[8]; [42],34.8% (active)
same,viability,[8]; [43],34.3% (active)
same,viability,[8]; [44],32.9% (active)
same,viability,[8]; [45],13.7% (active)
same,viability,[8]; [46],14.6% (active)
Cc1ccc(Sc2ccccc2N2CCNCC2)c(C)c1,AC50,[1],11.8 µM (active)
same,AC50,[2],16.6 µM (active)
same,AC50,[3],10.5 µM (active)
same,AC50,[5],9.34 µM (active)
same,fold change,[6]; [9],0.93 (inactive)
same,fold change,[6]; [10],0.501
same,cell count,[6]; [11],4800
same,cell count,[6]; [12],5160
same,z-score,[7]; [13],-0.442 (inactive)
same,z-score,[7]; [14],-1.42
Cc1ccc(-c2nc(N)nc3c2nnn3Cc2cccc(CO[C@H]3CCOC3)n2)o1,outcome,[1],inactive
same,outcome,[2],inactive
same,outcome,[3],inactive
same,outcome,[4],inactive
O=C(O)c1ccc(O)c2ncccc12,outcome,[1],inactive
same,AC50,[2],20.9 µM (active)
same,outcome,[3],inactive
same,outcome,[4],inactive
same,fold change,[6]; [9],0.933 (inactive)
same,fold change,[6]; [10],0.445
same,cell count,[6]; [11],8640
same,cell count,[6]; [12],9260
same,z-score,[7]; [13],-0.339 (inactive)
same,z-score,[7]; [14],0.0902
same,viability,[8]; [15],112% (inactive)
same,viability,[8]; [16],117% (inactive)
same,viability,[8]; [17],94.2% (active)
same,viability,[8]; [18],89.3% (active)
same,viability,[8]; [19],120% (inactive)
same,viability,[8]; [20],123% (inactive)
same,viability,[8]; [21],101% (inactive)
same,viability,[8]; [22],97.9% (active)
same,viability,[8]; [23],120% (inactive)
same,viability,[8]; [24],116% (inactive)
same,viability,[8]; [25],103% (inactive)
same,viability,[8]; [26],98.1% (active)
same,viability,[8]; [27],127% (inactive)
same,viability,[8]; [28],113% (inactive)
same,viability,[8]; [29],100% (inactive)
same,viability,[8]; [30],105% (inactive)
same,viability,[8]; [31],112% (inactive)
same,viability,[8]; [32],120% (inactive)
same,viability,[8]; [33],98.2% (active)
same,viability,[8]; [34],103% (inactive)
same,viability,[8]; [35],108% (inactive)
same,viability,[8]; [36],121% (inactive)
same,viability,[8]; [37],96.3% (active)
same,viability,[8]; [38],102% (inactive)
same,viability,[8]; [39],110% (inactive)
same,viability,[8]; [40],115% (inactive)
same,viability,[8]; [41],98.5% (active)
same,viability,[8]; [42],106% (inactive)
same,viability,[8]; [43],115% (inactive)
same,viability,[8]; [44],122% (inactive)
same,viability,[8]; [45],111% (inactive)
same,viability,[8]; [46],111% (inactive)
C[C@@H]1CN(CC(=O)N2CC(C)(C)c3ncc(Cc4ccc(F)cc4)cc32)[C@@H](CN2CCOC[C@H]2C)CN1,outcome,[1],inactive
same,outcome,[2],inactive
same,outcome,[5],inactive
same,outcome,[4],inactive
O=C(Nc1ccc2c(=O)cc(-c3nn[nH]n3)oc2c1)c1ccc(OCCCCc2ccccc2)cc1,outcome,[1],inactive
same,outcome,[2],inactive
same,outcome,[3],inactive
same,outcome,[4],inactive
same,fold change,[6]; [9],0.988 (inactive)
same,fold change,[6]; [10],0.807
same,cell count,[6]; [11],7750
same,cell count,[6]; [12],7840
same,z-score,[7]; [13],-0.481 (inactive)
same,z-score,[7]; [14],-0.277
NC1CCCN(c2c(/C=C3\SC(=O)NC3=O)cccc2-c2ccccc2)C1 (stereo not given),outcome,[1],inactive
same,outcome,[2],inactive
same,outcome,[5],inactive
same,outcome,[4],inactive
CC(=O)Nc1ccc(C(=O)NC(C)(C)C)cc1,outcome,[1],inactive
same,outcome,[2],inactive
same,outcome,[5],inactive
CNCCN(C)Cc1cn[nH]c1-c1ccc(OC2CC(OCCC3CCOCC3)C2)cc1 (stereo not given),outcome,[1],inactive
same,outcome,[2],inactive
same,outcome,[5],inactive
same,outcome,[4],inactive
Fc1ccc(-c2nc(-c3ccccc3F)[nH]c2-c2ccncc2)cc1,outcome,[1],inactive
same,outcome,[2],inactive
same,outcome,[5],inactive
same,outcome,[4],inactive
Cc1[nH]nc(C(F)(F)F)c1Cc1sc2c(c1C(=O)N1C[C@](C)(O)CO1)c(=O)n(C)c(=O)n2C(C)C,outcome,[1],inactive
same,outcome,[2],inactive
same,outcome,[5],inactive
same,outcome,[4],inactive
